The target in experiment [1] is Cytochrome P450 3A4 (Homo sapiens) (UniProt P08684). The experiment in a line: qHTS Assay for Inhibitors and Substrates of Cytochrome P450 3A4 (AID 884). Further: on the % scale 0 is the no-effect control and ±100 the full control effect; nearly all actives have a fitted effect of over 50% in size. An outline of the steps:
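20 nM human CYP3A4 with 25 uM Luciferin-PPXE (at KM) in 200 mM KPO4, preincubated 10 min with compound; NADPH regeneration started a 60 min RT reaction. Luciferin detected by luminescence, normalized to 57 uM ketoconazole as full inhibition.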

A short description of experiment [2]: Confirmation and Secondary Assay for Modulators of Hemoglobin Beta Chain Splicing at IVS2 654 locus (AID 910).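 Further: HeLa cells stably carrying EGFP split by mutant beta-globin IVS2-654 intron; % of control where 0% means no effect.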 The method, boiled down:
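HeLa cells stably expressing EGFP interrupted by β-globin IVS2-654 intron, seeded overnight in Opti-MEM/2% FCS, then treated 2 days at 37 °C. Restored splicing read as total peak GFP intensity per well by laser scanning cytometry (488 nm excitation, 500–520 nm emission); 500 nM antisense PNA as control.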

Experiment [3] is described as follows: Confirmation and Secondary Assay for Modulators of Hemoglobin Beta Chain Splicing at IVS2 705 locus (AID 930).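 Further: HeLa cells stably expressing the EGFP-705 splicing reporter; GFP fluorescence per well restored by corrected splicing of the IVS2-705 intron in EGFP; % of control where 0% means no effect.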 The method, boiled down:
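Per-well GFP, captured at 1 x 8 µm resolution with 488 nm excitation, served as the read-out for HeLa EGFP-705 cells incubated 2 days with test compound versus DMSO.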

A short description of experiment [4]: qHTS Assay for Lipid Storage Modulators (AID 1519; calls by dose curve). Particulars: Drosophila S3 cells, BODIPY lipid droplet/cell ratio, laser cytometry, cells loaded with oleic acid; for activity change, negative = inhibition: at 57.5 µM (top of the series). The method, boiled down: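 Cells seeded at 5,000 per well were treated with compounds over a concentration series and loaded with oleic acid (400 uM, as added). Lipid droplet fluorescence (488 nm excitation, 500-530 nm channel) was read by laser-scanning cytometry and normalized to 20 uM Triacsin C.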
On the technique in general: qHTS replaces the single test concentration by a dilution series.

The target in experiment [5] is Ubiquitin carboxyl-terminal hydrolase 1 (Homo sapiens) (UniProt O94782). The experiment in a line: Inhibitors of USP1/UAF1: Pilot qHTS (AID 504865). Further: nearly all actives have a fitted effect of over 35% in size. Further: potency means the concentration at half of the fitted maximal effect. The method, boiled down:
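Enzyme-free wells gave the negative control, while test wells held 1nM USP1/UAF1 preincubated with compound for 15 min at room temperature. Ub-Rho at 150nM final started the reaction, and fluorescence at 480/540 nm was recorded kinetically.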

Experiment [6] addresses Lysosomal acid glucosylceramidase (Homo sapiens) (UniProt P04062). The experiment in a line: Glucocerebrosidase-p2 (AID 348; in the data active means potency below about 10 µM; further: potency means the concentration at half of the fitted maximal effect). To be noted: purified GBA, blue fluorogenic substrate, 40 min. An outline of the steps: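 Compounds titrated from 0.6 nM upwards against 0.2 nM enzyme in pH 5.9 citric acid/KH2PO4, taurocholate, tween-20; blue fluorogenic substrate 80 uM, 40 min room temperature, stopped and read Ex 365/Em 440 for AC50.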

Experiment [7] addresses Cytochrome P450 1A2 (Homo sapiens) (UniProt P05177). The experiment in a line: p450-cyp1a2 (AID 410; calls by dose curve; further: potency means the concentration at half of the fitted maximal effect). The method, boiled down: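 Inhibition was calculated relative to 57 uM furafylline (full inhibition). The reaction used human CYP1A2 at 20nM with Luciferin-ME at its Km, 100uM, driven by an NADPH-regenerating system for 60 min at room temperature.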
Experiment [8] can be described thus: Stat Signaling Pathway (AID 446; active means well fitted curve in either direction with a large enough effect, not every such curve was filed as active;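 further: ME-180 cervical cancer cells given 40 pM IL-6 alongside compound; SIE-controlled beta-lactamase reporter measured as 460/530 nm FRET emission ratio; on the % scale 0 is the no-effect control and ±100 the full control effect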). Particulars: ME-180 SIE beta-lactamase reporter, IL-6 stimulated, 5 h; at 7.69 µM (top of the series) unless noted. An outline of the steps: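 Reporter line: ME-180 cervical carcinoma, SIE-beta-lactamase. Treatment: compound with 40 pM IL-6, 5 hrs, 37 C, in low-serum OPTI-MEM with 10 mM HEPES pH 7.3. Detection: 460/530 nm fluorescence.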

The target in experiment [9] is Glucocorticoid receptor (Homo sapiens) (UniProt P04150). The experiment in a line: GR-GFP Redistribution (AID 450;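 active means compounds whose dose series gives a full or clear partial fitted curve of increased nuclear translocation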; further: potency means the concentration at half of the fitted maximal effect). Particulars: U2OS GR-GFP nuclear translocation, laser cytometry, 2 h.
The target is the same in experiment [10]. The experiment in a line: GR-EFC Redistribution (AID 451; calls by dose curve; further: potency means the concentration at half of the fitted maximal effect). Particulars: CHO-K1 GR-EFC translocation, beta-gal luminescence, 2 h. The method, boiled down:
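CHO-K1 cells expressing nuclear EA and GR-ED fragments of b-gal; compounds titrated up to 46 uM final, 2 h at 37 C. GR nuclear translocation read as complemented b-gal luminescence after 1 h RT detection.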

Experiment [11] addresses Mitogen-activated protein kinase 10 (Mus musculus) (UniProt Q61831). The experiment in a line: JNK3 AlphaScreen Assay (AID 530; active means well fitted curve in either direction with a large enough effect, not every such curve was filed as active;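 further: kinase came from lysate of stimulated human HepG2 cells; signal reports phosphorylation of biotinylated GST-cJun 1-79 at Ser73 with 10 µM ATP; on the % scale 0 is the no-effect control and ±100 the full control effect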). An outline of the steps:
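qHTS format: compounds tested as titrations against IL-1beta/TNF-alpha-activated HepG2 lysate JNK3 with biotin-GST-cJun substrate and 10 uM ATP at room temperature. Loss of anti-phospho-cJun AlphaScreen signal indicates inhibition.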
(In general: Bead proximity is the source of the signal in Alpha formats.)

Experiment [12] deals with Cytochrome P450 3A4 (Homo sapiens) (UniProt P08684). The experiment in a line: qHTS Assay for Activators of Cytochrome P450 3A4 (AID 885). Further: nearly all actives have a fitted effect of over 65% in size. An outline of the steps: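 Signal was normalized against complete inhibition by 57 uM ketoconazole. The reaction used 20nM CYP3A4 with 25uM Luciferin-PPXE, 10-min compound preincubation and a 60-min NADPH-supported step at RT.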
Experiment [13] deals with Dual specificity protein kinase CLK4 (Homo sapiens) (UniProt Q9HAZ1). The experiment in a line: qHTS Assay for Inhibitors of CDC-like Kinase 4 (ADP-Glo Assay) (AID 1771). Further: nearly all actives have a fitted effect of over 70% in size. Further: potency means the concentration at half of the fitted maximal effect. An outline of the steps: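 Kinase reaction: Clk4 at 25 nM, RS repeat peptide substrate at 100 uM, ATP at 1 uM, 1 hr, room temperature. Product ADP detected as luciferase signal via ADP-Glo.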
The nature of experiment [14]: AP1 Signaling Pathway (AID 357; active means well fitted curve in either direction with a large enough effect, not every such curve was filed as active; further: on the % scale 0 is the no-effect control and ±100 the full control effect). Particulars: ME-180 AP-1-bla reporter, EGF-induced, beta-lactamase ratio, 5 h; at 7.69 µM (top of the series) unless noted. The method, boiled down: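 Read-out was the 460nm/530nm emission ratio (excitation 405nm) after CCF4 loading for 2.5 hours at room temperature. Cells carried an AP-1-driven beta-lactamase reporter, were stimulated with EC50 EGF plus compound for 5 hours, and AC50 values came from titrations.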

Experiment [15] is described as follows: NFAT Signaling Pathway (AID 444; active means well fitted curve in either direction with a large enough effect, not every such curve was filed as active;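 further: carbachol stimulus at about its EC50 of 1 µM final; on the % scale 0 is the no-effect control and ±100 the full control effect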). To be noted: Jurkat NFAT-bla M1, carbachol, beta-lactamase ratio, 5 h; at 7.69 µM (top of the series) unless noted. The method, boiled down: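 Jurkat cells with NFAT-driven β-lactamase reporter and co-expressed M1 receptor, stimulated with carbachol (final 1 uM, ~EC50), compound titration, 5 h at 37 °C. CCF4 loaded 1 h at RT; 460/530 nm ratio gave %activity and AC50.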

For experiment [16], the target named is 3',5'-cyclic-AMP phosphodiesterase 4B (Homo sapiens) (UniProt Q07343). The experiment in a line: qHTS Assay for Inhibitors of PDE-IV (AID 607; active means well fitted activation curve with a large enough effect in the main read-out, with a control signal flat, not every such curve was filed as active; further: % of control where 0% means no effect). An outline of the steps:
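Cell-based read-out of cAMP via a modified cyclic nucleotide-gated channel and membrane potential dye (535/590 nm) in HEK293 cells expressing PDE4 endogenously. Compounds tested up to 22.9 uM final; 100 uM RO 20-1724 reference.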

Experiment [17] in a line: qHTS Assay for Identification of Small Molecule Agonists for Hypoxia Response Element Signaling Pathway (AID 914; active means well fitted activation curve with a large enough effect in the signal ratio, with a control signal flat, not every such curve was filed as active; the % refers to the signal ratio; further: potency means the concentration at half of the fitted maximal effect). Particulars: ME-180 (cervical carcinoma) HRE-bla reporter, beta-lactamase ratio, CoCl2, 17 h; activation: stronger effect = higher value. An outline of the steps: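 In Opti-MEM containing 0.5% dialyzed FBS and 10 mM HEPES, ME-180 HRE-bla cells received a compound titration and EC50 CoCl2. They were incubated 17 hours, then CCF4-loaded 2.5 hours at room temperature before ratio reading.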

Experiment [18] addresses Dual specificity protein kinase CLK4 (Homo sapiens) (UniProt Q9HAZ1). The experiment in a line: qHTS Assay for Inhibitors of CDC-like Kinase 4 (ADP-FP Assay) (AID 1795).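 Further: recombinant human CLK4 phosphorylating RS repeat peptide at 1 µM ATP; on the % scale 0 is the no-effect control and ±100 the full control effect; nearly all actives have a fitted effect of over 60% in size.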 The method, boiled down:
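Kinase activity was followed as ADP output, converted from fluorescence polarization with a calibration curve. Reactions ran one hour at low ATP (1 uM) with RS peptide substrate.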

[19] abbreviates: measured here: cell count channel max response.
The mark [20] stands for this setting: measured here: lipid channel max response.

The source of these data is PubChem BioAssay (NCATS).

Values joined by “and” are separate entries in the source; they are usually repeats but may differ in a detail not shown here. Identical values can stand only once. Inconclusive results are not listed. Active and inactive are the calls of the source. Unless noted, the call rests on the fitted dose curve; in most records, active means well fitted curve in the direction sought with a large enough effect; inconclusive means small, poorly fitted or top-dose-only effect, or another doubt; inactive means no such curve, though single readings can be large; an effect the other way counts as inactive or inconclusive.

Chain of Cytochrome P450 1A2 (Homo sapiens) (P05177 whole entry, looked up): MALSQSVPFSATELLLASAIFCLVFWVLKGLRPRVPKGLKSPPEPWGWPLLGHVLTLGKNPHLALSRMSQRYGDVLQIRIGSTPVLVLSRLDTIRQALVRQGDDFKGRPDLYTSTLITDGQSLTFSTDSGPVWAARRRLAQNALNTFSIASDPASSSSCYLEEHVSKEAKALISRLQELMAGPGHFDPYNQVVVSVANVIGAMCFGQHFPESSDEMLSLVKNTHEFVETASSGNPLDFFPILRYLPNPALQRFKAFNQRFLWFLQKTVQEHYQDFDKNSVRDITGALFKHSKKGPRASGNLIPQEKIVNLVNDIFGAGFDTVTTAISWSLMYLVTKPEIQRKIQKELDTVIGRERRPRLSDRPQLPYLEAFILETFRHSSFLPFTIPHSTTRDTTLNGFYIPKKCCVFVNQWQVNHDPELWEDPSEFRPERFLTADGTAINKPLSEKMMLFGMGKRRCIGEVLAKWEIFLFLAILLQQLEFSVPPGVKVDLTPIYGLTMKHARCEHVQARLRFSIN
Chain of Lysosomal acid glucosylceramidase (Homo sapiens) (P04062 whole entry, looked up): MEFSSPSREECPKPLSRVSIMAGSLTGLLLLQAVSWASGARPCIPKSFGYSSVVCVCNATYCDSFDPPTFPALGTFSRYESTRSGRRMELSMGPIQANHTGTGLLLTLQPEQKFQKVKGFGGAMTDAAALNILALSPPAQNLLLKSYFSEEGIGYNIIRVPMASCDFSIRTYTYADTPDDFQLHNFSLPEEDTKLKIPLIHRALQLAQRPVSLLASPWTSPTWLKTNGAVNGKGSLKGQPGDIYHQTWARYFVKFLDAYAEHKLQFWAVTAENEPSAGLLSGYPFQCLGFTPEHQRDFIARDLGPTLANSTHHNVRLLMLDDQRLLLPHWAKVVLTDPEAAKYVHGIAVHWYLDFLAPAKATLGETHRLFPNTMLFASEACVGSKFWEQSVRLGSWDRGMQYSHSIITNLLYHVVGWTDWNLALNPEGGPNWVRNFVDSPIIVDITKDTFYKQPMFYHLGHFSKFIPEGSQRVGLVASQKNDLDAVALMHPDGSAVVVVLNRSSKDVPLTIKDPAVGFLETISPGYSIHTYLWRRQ
Chain of Cytochrome P450 3A4 (Homo sapiens) (P08684 whole entry, looked up): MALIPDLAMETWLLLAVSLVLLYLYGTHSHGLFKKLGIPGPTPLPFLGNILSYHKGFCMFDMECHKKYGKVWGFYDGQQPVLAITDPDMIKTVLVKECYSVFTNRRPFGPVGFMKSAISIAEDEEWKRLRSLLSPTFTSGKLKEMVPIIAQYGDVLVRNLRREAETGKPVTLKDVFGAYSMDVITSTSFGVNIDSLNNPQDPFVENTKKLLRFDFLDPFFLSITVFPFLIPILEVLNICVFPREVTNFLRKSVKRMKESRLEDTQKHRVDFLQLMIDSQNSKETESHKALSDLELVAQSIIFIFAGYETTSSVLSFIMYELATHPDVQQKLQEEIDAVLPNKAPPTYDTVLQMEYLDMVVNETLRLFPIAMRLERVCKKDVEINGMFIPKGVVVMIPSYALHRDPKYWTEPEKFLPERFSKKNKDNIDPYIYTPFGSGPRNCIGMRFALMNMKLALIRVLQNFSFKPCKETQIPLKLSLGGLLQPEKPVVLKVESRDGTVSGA
Chain of Ubiquitin carboxyl-terminal hydrolase 1 (Homo sapiens) (O94782 whole entry, looked up): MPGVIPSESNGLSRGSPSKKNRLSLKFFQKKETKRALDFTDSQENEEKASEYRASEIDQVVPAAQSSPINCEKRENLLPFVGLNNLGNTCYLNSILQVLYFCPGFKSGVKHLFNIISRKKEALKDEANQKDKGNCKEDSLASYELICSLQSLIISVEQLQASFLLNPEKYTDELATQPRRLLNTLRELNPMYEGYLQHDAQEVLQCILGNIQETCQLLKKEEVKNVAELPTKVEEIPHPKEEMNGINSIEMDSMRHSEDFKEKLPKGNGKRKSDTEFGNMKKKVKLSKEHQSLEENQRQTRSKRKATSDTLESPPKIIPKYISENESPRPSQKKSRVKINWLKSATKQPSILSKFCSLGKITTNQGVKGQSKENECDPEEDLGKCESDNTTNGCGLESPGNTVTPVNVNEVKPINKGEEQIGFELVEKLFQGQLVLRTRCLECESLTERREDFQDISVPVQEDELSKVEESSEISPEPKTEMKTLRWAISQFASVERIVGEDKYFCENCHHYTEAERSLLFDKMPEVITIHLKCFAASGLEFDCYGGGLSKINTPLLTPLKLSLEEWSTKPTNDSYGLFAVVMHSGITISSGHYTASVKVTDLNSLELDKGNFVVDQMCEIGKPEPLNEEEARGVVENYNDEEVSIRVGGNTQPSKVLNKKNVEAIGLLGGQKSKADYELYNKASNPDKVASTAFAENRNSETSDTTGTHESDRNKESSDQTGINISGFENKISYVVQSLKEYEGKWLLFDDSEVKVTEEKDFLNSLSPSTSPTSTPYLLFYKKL
Chain of Glucocorticoid receptor (Homo sapiens) (P04150 whole entry, looked up): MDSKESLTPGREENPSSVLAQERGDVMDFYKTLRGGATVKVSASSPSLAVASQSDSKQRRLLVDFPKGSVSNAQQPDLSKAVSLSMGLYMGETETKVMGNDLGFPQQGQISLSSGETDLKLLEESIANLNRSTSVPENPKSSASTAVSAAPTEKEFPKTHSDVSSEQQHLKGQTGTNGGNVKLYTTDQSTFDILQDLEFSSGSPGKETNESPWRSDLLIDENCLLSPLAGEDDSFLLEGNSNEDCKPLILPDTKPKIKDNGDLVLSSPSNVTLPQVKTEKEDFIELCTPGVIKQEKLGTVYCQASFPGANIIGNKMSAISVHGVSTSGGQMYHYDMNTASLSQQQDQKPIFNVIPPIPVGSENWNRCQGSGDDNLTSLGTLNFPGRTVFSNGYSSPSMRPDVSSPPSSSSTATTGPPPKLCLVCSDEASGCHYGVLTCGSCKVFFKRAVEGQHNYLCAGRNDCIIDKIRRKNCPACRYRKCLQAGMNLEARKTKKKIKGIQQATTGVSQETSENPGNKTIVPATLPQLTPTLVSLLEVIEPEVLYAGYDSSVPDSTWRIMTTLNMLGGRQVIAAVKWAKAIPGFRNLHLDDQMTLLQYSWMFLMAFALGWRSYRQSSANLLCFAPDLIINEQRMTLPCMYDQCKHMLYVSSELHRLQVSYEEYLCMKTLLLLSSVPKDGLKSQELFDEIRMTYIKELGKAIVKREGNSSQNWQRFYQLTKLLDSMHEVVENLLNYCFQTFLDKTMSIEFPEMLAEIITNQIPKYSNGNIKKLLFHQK
Chain of Dual specificity protein kinase CLK4 (Homo sapiens) (Q9HAZ1 whole entry, looked up): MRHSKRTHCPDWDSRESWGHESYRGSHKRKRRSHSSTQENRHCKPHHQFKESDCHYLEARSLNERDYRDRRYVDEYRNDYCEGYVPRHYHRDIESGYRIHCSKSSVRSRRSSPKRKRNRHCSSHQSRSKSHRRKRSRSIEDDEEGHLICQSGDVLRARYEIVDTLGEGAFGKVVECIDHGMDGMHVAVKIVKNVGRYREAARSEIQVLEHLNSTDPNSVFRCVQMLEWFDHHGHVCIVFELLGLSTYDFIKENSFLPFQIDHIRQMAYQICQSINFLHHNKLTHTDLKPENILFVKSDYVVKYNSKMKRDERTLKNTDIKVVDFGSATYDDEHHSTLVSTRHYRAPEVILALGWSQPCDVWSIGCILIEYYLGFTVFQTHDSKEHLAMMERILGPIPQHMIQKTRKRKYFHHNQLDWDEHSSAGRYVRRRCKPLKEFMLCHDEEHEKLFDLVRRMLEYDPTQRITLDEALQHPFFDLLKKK
Chain of 3',5'-cyclic-AMP phosphodiesterase 4B (Homo sapiens) (Q07343 whole entry, looked up): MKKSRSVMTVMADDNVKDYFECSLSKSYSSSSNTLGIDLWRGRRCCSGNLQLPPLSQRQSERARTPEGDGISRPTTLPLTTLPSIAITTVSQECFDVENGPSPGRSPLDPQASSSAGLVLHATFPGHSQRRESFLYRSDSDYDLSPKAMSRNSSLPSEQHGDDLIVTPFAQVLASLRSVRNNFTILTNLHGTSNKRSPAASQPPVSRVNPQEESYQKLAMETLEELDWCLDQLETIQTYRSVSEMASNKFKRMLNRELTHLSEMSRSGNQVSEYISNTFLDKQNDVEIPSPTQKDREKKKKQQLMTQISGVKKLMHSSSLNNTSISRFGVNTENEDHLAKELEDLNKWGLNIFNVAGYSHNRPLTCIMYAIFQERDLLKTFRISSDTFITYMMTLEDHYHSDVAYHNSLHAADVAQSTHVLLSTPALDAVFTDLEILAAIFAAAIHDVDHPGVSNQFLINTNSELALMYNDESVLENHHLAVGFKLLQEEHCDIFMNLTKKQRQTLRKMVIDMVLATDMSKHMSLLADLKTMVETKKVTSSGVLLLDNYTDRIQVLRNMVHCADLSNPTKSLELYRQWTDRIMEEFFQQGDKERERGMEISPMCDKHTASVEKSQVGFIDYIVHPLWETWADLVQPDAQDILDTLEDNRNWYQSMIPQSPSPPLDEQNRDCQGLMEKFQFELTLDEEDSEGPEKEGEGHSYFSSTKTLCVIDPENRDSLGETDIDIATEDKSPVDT

On to `COc1ccc2ccc(=O)oc2c1`, for which the Potency entry in experiment [1], in [2] and in experiment [5] was “inactive” each time. The molecule was classed as inactive in experiment [3]. Besides, the activity change, negative = inhibition in experiment [4] was 7.71% (inactive). Besides, the max response in [4] (setting [19]) is -2.86%; in experiment [4] (setting [20]), 5.5%.

Regarding `O=C(/C=C/c1ccc(O)c(O)c1)OC(Cc1ccc(O)c(O)c1)C(=O)O` (stereo unspecified), the Potency result in experiment [1], in experiment [2] and in experiment [5] was “inactive” in each case. The outcome in experiment [3] was inactive. Moreover, in experiment [4], the activity change, negative = inhibition was 6.07% (inactive) and 7.21% (inactive). In addition, the max response in experiment [4] (setting [19]) was 10.1% and -5.16%; in experiment [4] (setting [20]) it was 18.1% and 1.39%.

On to `N#Cc1cccc(-c2ccc3ncnc(NCc4ccccc4)c3c2)c1`, for which the Potency was > 11.4 µM (inactive) in experiment [6]; 0.1 µM (active) in experiment [7]; > 46 µM (inactive) in [9]; > 46 µM (inactive) in experiment [10]; 8.91 µM (active) in experiment [13]; 15.8 µM (active) in experiment [5]. In experiment [8], the activity, negative = inhibition is -18.2% (inactive). The Potency result in experiment [11] and in experiment [12] was “inactive” each time. The activity change, negative = inhibition in experiment [4] is -0.0166% (inactive). For the same molecule, the values for the max response in experiment [4] (setting [19]) and in [4] (setting [20]) were 4.36% and 2.9%, respectively.

Consider `CC1=CC(=O)CC(C)(C)C1(O)/C=C/C(C)=C\C(=O)O` (stereo unspecified), for which the Potency result in experiment [11], in experiment [1] and in experiment [2] was “inactive” throughout. Besides, in experiment [3], the call was inactive. The activity change, negative = inhibition in experiment [4] was 8.24% (inactive) and 1.12% (inactive). The max response is 12.7% and 14.4% in [4] (setting [19]); 25.4% and 14.8% in experiment [4] (setting [20]).

With `COCCn1c(=O)c(-c2ccccc2)nc2cnc(N(C)C)nc21`, the Potency in experiment [6] is > 11.4 µM (inactive); in experiment [7], 3.16 µM (active); in experiment [9] it was > 9.22 µM (inactive); in [10], > 46 µM (inactive). Also, the results for the activity change, negative = inhibition in experiment [14], in experiment [15] and in [4] were -2% (inactive), 10.9% (inactive) and 6.53% (inactive), respectively. The Potency result in experiment [12], in experiment [13] and in [5] was “inactive” throughout. The max response came to 12.4% in experiment [4] (setting [19]) and 13.8% in experiment [4] (setting [20]).

As to `COc1ncc2nc(-c3cccs3)c(=O)n(C)c2n1`, the Potency in experiment [6] was > 11.4 µM (inactive); in experiment [7], 2 µM (active); in experiment [9], > 46 µM (inactive); in [10], > 46 µM (inactive); in [17] it was 2.51 µM (active). For the same molecule, the figures for the activity change, negative = inhibition in experiment [15] and in experiment [4] were 8.87% (inactive) and 6% (inactive), respectively. Moreover, the activity, negative = inhibition in experiment [8] was 20.2% (inactive). The Potency result in experiment [11], in [16], in [12], in [18] and in experiment [5] was “inactive” throughout. Further, the max response is 19.4% in [4] (setting [19]) and 24.1% in experiment [4] (setting [20]).

Regarding `COc1cc2c(cc1OC)C1Cc3ccc(OC)c(OC)c3CN1CC2` (stereo unspecified), the Potency result in experiment [12] and in [2] was “inactive” each time. Further, in experiment [3], the result was inactive. The activity change, negative = inhibition in experiment [4] was 8.32% (inactive). The max response was 12.8% in experiment [4] (setting [19]) and 22.2% in experiment [4] (setting [20]).

For `COc1ccccc1CNc1cc(-c2cccc(C#N)c2)ncn1`, the Potency in [6] is > 11.4 µM (inactive); in experiment [7], 3.98 µM (active); in experiment [9] it was > 46 µM (inactive); in experiment [10], > 46 µM (inactive). For the same molecule, the activity change, negative = inhibition in experiment [14] is -5.31% (inactive); in experiment [15] it was 17.8% (inactive); in experiment [4] it was 3.16% (inactive). For the same molecule, the activity, negative = inhibition in experiment [8] was -0.867% (inactive). Also, the Potency entry in experiment [11], in experiment [16], in experiment [12], in [18] and in experiment [5] was “inactive” throughout. Moreover, the figures for the max response in experiment [4] (setting [19]) and in experiment [4] (setting [20]) were 4.01% and 4.55%, respectively.
